Data taken from PubChem BioAssay (NCATS).
Records with an inconclusive call do not appear. A call without a number means that no potency is given here. Calls of active or inactive are those of the source. Unless noted, calls follow the shape of the dose curve; as a rule, active = well fitted curve in the direction sought with a large enough effect; inconclusive = small, poorly fitted or top-dose-only effect, or another doubt; inactive = no such curve, though single readings can be large; an effect the other way counts as inactive or inconclusive.

Experiments:
[1] = P-glycoprotein substrates identified in KB-3-1 adenocarcinoma cell line, qHTS therapeutic library screen (AID 1346986); settings: KB-3-1 parental cells viability, CellTiter-Glo, 72 h; at 44.5 µM (top of the series) unless noted; also: nearly all actives have a fitted effect of over 60% in size
Outline: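 KB-3-1 parental and colchicine-selected P-gp-overexpressing KB-8-5-11 cells (colchicine omitted during assay), 500 cells/well, dosed in dose-response for 72 h at 37 °C; CellTiter-Glo luminescence. Cytotoxic: curve class -1.1 to -2.4, max response >50%, AC50 < 10 uM.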

[2] = Natriuretic polypeptide receptor (hNpr1) antagonism - Pilot counterscreen GloSensor control cell line (AID 1347045; calls by dose curve)
Outline: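 HEK293 cGMP GloSensor cells preloaded 2 h with 2% GloSensor reagent, then compound 30 min before baseline luminescence read. Stimulated with 50 uM sodium nitroprusside, 20 min at room temperature, then read again; counterscreen for Npr1 antagonism.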

[3] = target: Atrial natriuretic peptide receptor 1 (Homo sapiens) (UniProt P16066); assay: Natriuretic polypeptide receptor (hNpr1) antagonism - Pilot screen (AID 1347049; calls by dose curve;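 also: agonist-evoked cGMP luminescence read 20 min after hNppA addition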)
Outline: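 HEK293 cells expressing hNpr1 and GloSensor cGMP luciferase, 1500/well, loaded with 2% GloSensor reagent 2 h, compound 30 min at room temperature; luminescence read before and 20 min after 0.1 nM hNppA stimulation.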

[4] = target: Atrial natriuretic peptide receptor 2 (Homo sapiens) (UniProt P20594); assay: Natriuretic polypeptide receptor (hNpr2) antagonism - Pilot subtype selectivity assay (AID 1347050; calls by dose curve; also: potency is read from the fitted curve at half-maximal effect)
Outline: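 HEK293 cells expressing hNpr2 and a GloSensor cGMP luciferase sensor, 1500/well, preloaded 2 h with 2% GloSensor reagent, compound 30 min, then 1 nM hNppC for 20 min. Antagonism from luminescence after versus baseline pre-read; LOPAC in 1:5 titrations.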

[5] = NS1 protein of Zika virus - qHTS assay to identify small molecule inhibitors in human HEK 293 cells (AID 1347053); also: nearly all actives have a fitted effect of over 55% in size
Outline: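 Following 20 h seeding, HEK 293 cells took compound, then 1 h later ZIKV MR766 (MOI = 0.5). Incubation ran 24 h at 37 C before TR-FRET detection of NS1; a drop in signal indicates inhibition.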

[6] = target: T1, Tyrosine-protein phosphatase non-receptor type substrate 1 (Homo sapiens) + Leukocyte surface antigen CD47 (Homo sapiens) (UniProt P78324+Q08722); assay: CD47-SIRPalpha protein protein interaction - LANCE assay qHTS validation (AID 1347057; active = well fitted curve in the direction sought with a large enough effect in the signal ratio, with a control signal flat, not every such curve was filed as active; the % refers to the signal ratio)
Outline: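 First, His-tagged CD47 and Eu-labelled anti-His antibody met the compound for 30 min; next, site-specifically biotinylated SIRPalpha was added for 30 min; finally streptavidin-APC was added before reading the TR-FRET ratio.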

[7] = target: T1, Tyrosine-protein phosphatase non-receptor type substrate 1 (Homo sapiens) + Leukocyte surface antigen CD47 (Homo sapiens); assay: CD47-SIRPalpha protein protein interaction - HTRF assay qHTS validation (AID 1347058; active = well fitted curve in the direction sought with a large enough effect in the signal ratio, not every such curve was filed as active; the % refers to the signal ratio;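 also: recombinant soluble extracellular CD47 with His tag and biotinylated SIRPalpha domains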)
Outline: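 TR-FRET read (Ch1/Ch2 ratio) of soluble extracellular CD47 and Avi-biotinylated SIRPalpha domains in PBS pH 7.4 with 0.05% IGEPAL; 7-point compound titration. Sequential 30 min room-temperature steps; non-biotinylated SIRPalpha as control inhibitor.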

[8] = target: T1, Tyrosine-protein phosphatase non-receptor type substrate 1 (Homo sapiens) + Leukocyte surface antigen CD47 (Homo sapiens); assay: CD47-SIRPalpha protein protein interaction - Alpha assay qHTS validation (AID 1347059);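 also: bead proximity luminescence from CD47 binding SIRPalpha after compound preincubation with SIRPalpha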
Outline: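 Biotinylated Avi-tagged SIRPalpha (25 nM) preincubated 30 min with compound, then His-tagged CD47 (12.5 nM) added 30 min; AlphaScreen with Ni-NTA acceptor and streptavidin donor beads. PBS pH 7.4, 0.05% IGEPAL, room temperature; 7-point titrations.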

[9] = target: Parathyroid hormone/parathyroid hormone-related peptide receptor (Homo sapiens) (UniProt Q03431); assay: qHTS for PTHR1 Agonists: Optimization Screen against the NCGC LOPAC library (AID 1347079);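 also: GloSensor cAMP luminescence in HEK-293 GP2 cells expressing human PTHR1 with IBMX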
Outline: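 Agonist readout: GloSensor cAMP luminescence, read after 15 min at room temperature. HEK-293-derived GP2 line carries PTHR1; compounds tested as a titration for 1 hr at 37C in presence of IBMX. M-PTH (1-15) served as control.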

[10] = qHTS of pediatric cancer cell lines to identify multiple opportunities for drug repurposing: Primary screen for DAOY cells (AID 1347090); also: nearly all actives have a fitted effect of over 55% in size
Outline: (§1)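 Viability measured as metabolically active cells via CellTiter-Glo luminescence following 48 hours of compound exposure, 11-point dilutions in confirmatory testing. 500-1,000 cells/well plated 5 hours before dosing; controls were DMSO and 2.3 µM bortezomib.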

[11] = qHTS of pediatric cancer cell lines to identify multiple opportunities for drug repurposing: Primary screen for SJ-GBM2 cells (AID 1347091)
Outline: as §1

[12] = qHTS of pediatric cancer cell lines to identify multiple opportunities for drug repurposing: Primary screen for A673 cells (AID 1347092); also: nearly all actives have a fitted effect of over 45% in size; also: potency is read from the fitted curve at half-maximal effect
Outline: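 Titration-based qHTS on A673 cells: MIPE compounds spanned 11 points (0.78 nM to 46 µM final), NPC compounds 8 points (0.59 nM to 46 µM final). Viability after 48 h was measured by ATP luminescence.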

[13] = P-glycoprotein substrates identified in KB-8-5-11 adenocarcinoma cell line, qHTS therapeutic library screen (AID 1346987); also: nearly all actives have a fitted effect of over 65% in size; also: potency is read from the fitted curve at half-maximal effect
Outline: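 KB-8-5-11, a colchicine-selected P-gp-overexpressing KB-3-1 subline, was grown without colchicine for the assay. Cells were seeded at 500 cells/well, dosed in concentration-response and incubated 72 h at 37 degree C, 5% CO2. Viability was read by CellTiter-Glo luminescence.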

[14] = qHTS of pediatric cancer cell lines to identify multiple opportunities for drug repurposing: Primary screen for TC32 cells (AID 1347089); also: nearly all actives have a fitted effect of over 60% in size
Outline: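 A viability screen of TC32 cells was run over 48 h, with primary MIPE doses spanning 0.78 nM–46 µM and NPC doses 0.59 nM–46 µM. ATP luminescence (CellTiter-Glo) served as the read-out.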

[15] = qHTS of pediatric cancer cell lines to identify multiple opportunities for drug repurposing: Primary screen for SK-N-MC cells (AID 1347093)
Outline: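 Metabolically active cells were quantified by ATP-dependent luminescence (CellTiter-Glo, 15 min at room temperature) following 48 h treatment. Cells had been plated at 500-1,000 per well and settled for 5 h beforehand.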

[16] = Identifying Small Molecule Inhibitors of Pancreatic Cancer Stem Cells (SN12C, Adherent) (AID 1259358);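 also: cell survival measured after 48 h of compound exposure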
Outline: (§2)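 Endpoint: ATP-based luminescence, 48 h drug exposure. Bortezomib at 9.2 uM final as full-kill control; DMSO vehicle as negative control; activity normalized between vehicle and cell-free wells.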

[17] = Identifying Small Molecule Inhibitors of Pancreatic Cancer Stem Cells (SN12C, Spheroid) (AID 1259360)
Outline: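 Pre-formed 14-day tumor spheroids or adherent cells dosed and incubated 48 h, 37C, 5% CO2. Viability assessed by CellTiter-Glo.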

[18] = Identifying Small Molecule Inhibitors of Pancreatic Cancer Stem Cells (A278, Adherent) (AID 1259361);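 also: viability read after 48 h compound exposure; nearly all actives have a fitted effect of over 35% in size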
Outline: as §2

[19] = Identifying Small Molecule Inhibitors of Pancreatic Cancer Stem Cells (Panc1, Adherent) (AID 1259362); settings: Potency: viability;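 also: compound exposure lasted 48 h before the viability read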
Outline: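 Spheroids grown 14 days in stem cell media on hydrogel-coated nonadherent plates; 2D lines seeded directly. Compounds added after 4 h attachment, 48 h at 37C, 5% CO2; CellTiter-Glo luminescence normalized to DMSO (no inhibition) and no-cell wells (full inhibition).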

Sequence of Atrial natriuretic peptide receptor 2 (Homo sapiens) (P20594 whole entry, looked up): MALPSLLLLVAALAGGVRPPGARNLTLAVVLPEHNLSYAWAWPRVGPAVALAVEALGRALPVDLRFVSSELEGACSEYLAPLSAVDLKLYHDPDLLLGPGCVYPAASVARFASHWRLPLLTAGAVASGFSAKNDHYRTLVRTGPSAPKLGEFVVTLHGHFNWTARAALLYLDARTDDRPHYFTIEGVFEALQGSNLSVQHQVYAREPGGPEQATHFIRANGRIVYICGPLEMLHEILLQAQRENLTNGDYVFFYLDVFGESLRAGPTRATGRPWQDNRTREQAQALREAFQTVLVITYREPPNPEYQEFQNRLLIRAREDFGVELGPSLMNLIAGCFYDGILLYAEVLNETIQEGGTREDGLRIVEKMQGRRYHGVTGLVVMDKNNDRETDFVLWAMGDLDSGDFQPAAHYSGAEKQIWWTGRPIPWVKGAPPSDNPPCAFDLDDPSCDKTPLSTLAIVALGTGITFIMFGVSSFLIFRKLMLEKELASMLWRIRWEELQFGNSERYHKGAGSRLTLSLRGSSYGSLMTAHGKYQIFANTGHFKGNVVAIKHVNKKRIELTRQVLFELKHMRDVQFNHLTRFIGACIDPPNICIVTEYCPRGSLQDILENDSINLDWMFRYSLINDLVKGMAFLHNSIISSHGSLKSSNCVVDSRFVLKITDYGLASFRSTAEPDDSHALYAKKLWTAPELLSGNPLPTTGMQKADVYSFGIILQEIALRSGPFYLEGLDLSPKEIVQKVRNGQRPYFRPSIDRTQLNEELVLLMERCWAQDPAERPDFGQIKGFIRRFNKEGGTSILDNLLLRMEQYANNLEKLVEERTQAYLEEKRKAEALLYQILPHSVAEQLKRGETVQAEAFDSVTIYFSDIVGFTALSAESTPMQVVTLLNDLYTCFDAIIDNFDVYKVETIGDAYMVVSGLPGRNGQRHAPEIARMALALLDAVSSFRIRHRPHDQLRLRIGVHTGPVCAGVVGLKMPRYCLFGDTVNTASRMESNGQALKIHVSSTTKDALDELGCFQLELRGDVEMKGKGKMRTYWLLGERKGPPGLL
T1 sequence (P78324 whole entry, looked up): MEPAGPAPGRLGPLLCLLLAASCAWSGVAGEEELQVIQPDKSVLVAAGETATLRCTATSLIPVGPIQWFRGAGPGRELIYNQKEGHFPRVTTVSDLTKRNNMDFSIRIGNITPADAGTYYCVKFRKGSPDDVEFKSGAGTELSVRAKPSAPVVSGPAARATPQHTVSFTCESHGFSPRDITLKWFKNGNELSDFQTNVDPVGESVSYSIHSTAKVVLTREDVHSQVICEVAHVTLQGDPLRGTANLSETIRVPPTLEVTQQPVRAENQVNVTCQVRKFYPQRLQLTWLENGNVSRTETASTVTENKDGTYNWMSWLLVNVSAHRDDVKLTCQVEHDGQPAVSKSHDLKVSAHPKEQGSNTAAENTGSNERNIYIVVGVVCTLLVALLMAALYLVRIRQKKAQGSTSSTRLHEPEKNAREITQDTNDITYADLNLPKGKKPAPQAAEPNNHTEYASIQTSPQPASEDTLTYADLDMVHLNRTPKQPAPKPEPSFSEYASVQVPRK
T1 sequence (Q08722 whole entry, looked up): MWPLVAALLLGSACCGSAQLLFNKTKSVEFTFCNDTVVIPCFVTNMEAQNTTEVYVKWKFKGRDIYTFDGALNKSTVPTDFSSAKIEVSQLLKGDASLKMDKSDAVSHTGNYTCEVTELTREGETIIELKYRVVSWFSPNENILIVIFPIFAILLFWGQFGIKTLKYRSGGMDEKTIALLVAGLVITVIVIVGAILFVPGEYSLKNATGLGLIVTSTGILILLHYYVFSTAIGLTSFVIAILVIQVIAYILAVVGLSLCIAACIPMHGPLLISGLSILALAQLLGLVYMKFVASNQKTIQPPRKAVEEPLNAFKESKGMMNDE
Sequence of Atrial natriuretic peptide receptor 1 (Homo sapiens) (P16066 whole entry, looked up): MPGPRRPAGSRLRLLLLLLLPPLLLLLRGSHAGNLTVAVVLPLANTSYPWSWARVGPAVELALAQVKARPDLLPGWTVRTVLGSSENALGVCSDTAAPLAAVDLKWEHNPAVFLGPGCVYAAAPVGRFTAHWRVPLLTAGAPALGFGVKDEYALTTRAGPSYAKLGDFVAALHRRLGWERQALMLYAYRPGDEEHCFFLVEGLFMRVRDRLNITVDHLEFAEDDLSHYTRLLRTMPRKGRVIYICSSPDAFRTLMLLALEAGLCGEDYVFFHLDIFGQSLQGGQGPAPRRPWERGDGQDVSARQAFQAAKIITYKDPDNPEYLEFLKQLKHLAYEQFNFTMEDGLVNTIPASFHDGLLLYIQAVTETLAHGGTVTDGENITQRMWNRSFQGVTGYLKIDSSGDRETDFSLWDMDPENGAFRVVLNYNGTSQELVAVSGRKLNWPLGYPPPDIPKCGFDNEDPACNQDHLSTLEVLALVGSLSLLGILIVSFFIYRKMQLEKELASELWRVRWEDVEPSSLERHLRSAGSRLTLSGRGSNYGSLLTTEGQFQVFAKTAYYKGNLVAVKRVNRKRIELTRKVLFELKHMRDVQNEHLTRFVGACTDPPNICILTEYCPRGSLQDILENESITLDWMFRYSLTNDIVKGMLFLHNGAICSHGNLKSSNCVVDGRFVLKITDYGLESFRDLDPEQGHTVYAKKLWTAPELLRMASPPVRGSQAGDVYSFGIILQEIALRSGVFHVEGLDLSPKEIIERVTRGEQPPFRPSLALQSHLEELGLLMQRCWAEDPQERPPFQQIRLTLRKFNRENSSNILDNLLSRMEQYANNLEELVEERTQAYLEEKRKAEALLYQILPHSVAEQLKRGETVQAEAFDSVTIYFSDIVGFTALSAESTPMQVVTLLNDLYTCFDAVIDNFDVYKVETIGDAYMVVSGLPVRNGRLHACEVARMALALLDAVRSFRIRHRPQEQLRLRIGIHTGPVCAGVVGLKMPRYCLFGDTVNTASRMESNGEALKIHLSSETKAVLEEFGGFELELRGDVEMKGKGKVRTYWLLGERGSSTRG
Sequence of Parathyroid hormone/parathyroid hormone-related peptide receptor (Homo sapiens) (Q03431 whole entry, looked up): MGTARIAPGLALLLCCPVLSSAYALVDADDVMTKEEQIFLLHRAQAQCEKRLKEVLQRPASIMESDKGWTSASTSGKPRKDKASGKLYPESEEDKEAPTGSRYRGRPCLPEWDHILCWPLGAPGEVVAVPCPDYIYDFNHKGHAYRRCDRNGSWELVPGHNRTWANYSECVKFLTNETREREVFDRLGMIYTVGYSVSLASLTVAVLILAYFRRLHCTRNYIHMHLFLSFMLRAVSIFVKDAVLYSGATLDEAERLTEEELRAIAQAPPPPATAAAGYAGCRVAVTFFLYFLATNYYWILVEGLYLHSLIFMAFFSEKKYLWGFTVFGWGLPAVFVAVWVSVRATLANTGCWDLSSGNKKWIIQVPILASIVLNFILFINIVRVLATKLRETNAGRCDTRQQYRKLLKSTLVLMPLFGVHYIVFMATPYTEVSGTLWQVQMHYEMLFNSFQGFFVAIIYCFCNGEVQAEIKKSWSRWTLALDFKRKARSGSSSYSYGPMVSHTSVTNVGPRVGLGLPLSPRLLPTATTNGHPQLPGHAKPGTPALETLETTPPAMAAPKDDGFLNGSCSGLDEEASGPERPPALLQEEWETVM

| SMILES | outcome [1] | outcome [2] | outcome [3] | Potency [4] | Potency [5] | outcome [6] | outcome [7] | outcome [8] | Potency [9] | Potency [10] | Potency [11] | Potency [12] | Potency [13] | Potency [14] | Potency [15] | outcome [16] | outcome [17] | IC50 (viability decrease) [18] | Potency [19] |
| --- | --- | --- | --- | --- | --- | --- | --- | --- | --- | --- | --- | --- | --- | --- | --- | --- | --- | --- | --- |
| COc1ccc(Cl)cc1C(=O)NCCc1ccc(S(=O)(=O)NC(=O)NC2CCCCC2)cc1 | inactive | inactive | inactive | inactive | inactive | inactive | inactive | inactive | inactive | inactive | inactive | inactive |  |  |  |  |  |  |  |
| Nc1ccc(S(=O)(=O)Nc2nccs2)cc1 | inactive |  |  |  | inactive |  |  |  |  | inactive | inactive | inactive | inactive | inactive | inactive |  |  |  |  |
| CCN(CC)CCCC(C)Nc1c2ccc(Cl)cc2nc2ccc(OC)cc12 (stereo unspecified) |  |  | inactive | inactive | inactive |  |  |  | inactive |  |  | 21.1 µM (active) | 6.32 µM (active) | inactive |  |  |  |  |  |
| CC(C(O)c1ccc(O)cc1)N1CCC(Cc2ccccc2)CC1 (stereo unspecified) | inactive [at 17.4 µM] | inactive | inactive | inactive | inactive | inactive | inactive | inactive | inactive | inactive | inactive | inactive | inactive | inactive | inactive |  |  |  |  |
| CN(C)CCCN1c2ccccc2CCc2ccccc21 |  | inactive | inactive | 16.5 µM (active) | inactive | inactive | inactive | inactive | inactive | inactive | inactive |  | 9.2 µM (active) | inactive |  |  |  |  |  |
| C[C@@H]1C[C@H]2[C@@H]3C[C@H](F)C4=CC(=O)C=C[C@]4(C)[C@@]3(F)[C@@H](O)C[C@]2(C)[C@@]1(O)C(=O)CO | inactive |  |  |  | inactive |  |  |  |  | inactive |  | inactive | inactive | inactive | inactive |  |  |  |  |
| C[C@H](NC(CCc1ccccc1)C(=O)O)C(=O)N1CCC[C@H]1C(=O)O (stereo partly specified) |  |  |  |  | inactive | inactive | inactive | inactive |  | inactive | inactive | inactive | inactive | inactive | inactive |  |  |  |  |
| C=Cc1c(C)c2cc3[nH]c(cc4nc(cc5nc(cc1[nH]2)C(C)=C5CCC(=O)O)C(CCC(=O)O)=C4C)c(C)c3C=C |  |  | inactive |  | inactive | inactive |  | inactive | inactive |  | inactive | inactive | inactive | inactive | inactive |  |  |  |  |
| Oc1cn2c(n1)Nc1ccc(Cl)c(Cl)c1C2 |  |  |  |  | inactive |  |  |  |  | inactive | inactive | inactive |  | inactive | inactive | inactive | inactive | inactive | inactive |
